According to PubChem BioAssay (NCATS):
Records with an inconclusive call do not appear. Calls of active or inactive are those of the source. Unless noted, the call rests on the fitted dose curve; in most records, active means well fitted curve in the direction sought with a large enough effect; inconclusive means small, poorly fitted or top-dose-only effect, or another doubt; inactive means no such curve, though single readings can be large; an effect the other way counts as inactive or inconclusive.

Experiments:
[1] = AP1 Signaling Pathway (AID 357; active means well fitted curve in either direction with a large enough effect, not every such curve was filed as active;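 further: ME-180 reporter cells stimulated with EGF at its EC50 level; on the % scale 0 is the no-effect control and ±100 the full control effect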); conditions: ME-180 AP-1-bla reporter, EGF-induced, beta-lactamase ratio, 5 h; at 7.69 µM (top of the series) unless noted
Outline: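 Cells are seeded overnight, exposed to compound titrations and an EC50 level of EGF for 5 hours at 37 °C, then loaded with CCF4 dye for 2.5 hours. Beta-lactamase activity under the AP-1 element is read as a blue/green ratio.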

[2] = molecular target: Cytochrome P450 1A2 (Homo sapiens) (UniProt P05177); assay: p450-cyp1a2 (AID 410; calls by dose curve; further: potency means the concentration at half of the fitted maximal effect)
Cytochrome P450 1A2 (Homo sapiens), sequence (P05177 whole entry, looked up): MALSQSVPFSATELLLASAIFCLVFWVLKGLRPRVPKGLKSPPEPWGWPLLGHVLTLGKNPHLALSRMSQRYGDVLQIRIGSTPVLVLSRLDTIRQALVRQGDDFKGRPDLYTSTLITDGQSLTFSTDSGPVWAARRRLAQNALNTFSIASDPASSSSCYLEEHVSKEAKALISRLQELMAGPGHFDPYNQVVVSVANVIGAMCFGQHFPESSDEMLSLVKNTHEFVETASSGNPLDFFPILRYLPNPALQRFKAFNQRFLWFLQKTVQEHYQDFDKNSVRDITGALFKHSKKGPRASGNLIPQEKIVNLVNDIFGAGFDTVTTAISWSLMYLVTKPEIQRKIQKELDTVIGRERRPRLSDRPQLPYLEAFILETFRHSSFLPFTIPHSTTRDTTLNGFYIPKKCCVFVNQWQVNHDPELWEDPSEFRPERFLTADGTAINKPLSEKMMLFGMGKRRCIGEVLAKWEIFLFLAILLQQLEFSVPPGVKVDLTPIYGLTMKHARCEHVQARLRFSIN
Outline: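 Inhibition was calculated relative to 57 uM furafylline (full inhibition). The reaction used human CYP1A2 at 20nM with Luciferin-ME at its Km, 100uM, driven by an NADPH-regenerating system for 60 min at room temperature.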

[3] = NFAT Signaling Pathway (AID 444; active means well fitted curve in either direction with a large enough effect, not every such curve was filed as active;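 further: carbachol stimulus at about its EC50 of 1 µM final; on the % scale 0 is the no-effect control and ±100 the full control effect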); conditions: Jurkat NFAT-bla M1, carbachol, beta-lactamase ratio, 5 h; at 7.69 µM (top of the series) unless noted
Outline: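 Jurkat cells carrying an NFAT-driven β-lactamase reporter and co-transfected muscarinic M1 receptor were treated with compound plus carbachol (1 uM final, an EC50 level) for 5 h at 37 °C. CCF4 loading followed for 1 h at RT; 460/530 nm ratio gave %activity.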

[4] = Stat Signaling Pathway (AID 446; active means well fitted curve in either direction with a large enough effect, not every such curve was filed as active;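 further: ME-180 cervical cancer cells given 40 pM IL-6 alongside compound; SIE-controlled beta-lactamase reporter measured as 460/530 nm FRET emission ratio; on the % scale 0 is the no-effect control and ±100 the full control effect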); conditions: ME-180 SIE beta-lactamase reporter, IL-6 stimulated, 5 h; at 7.69 µM (top of the series) unless noted
Outline: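 Reporter line: ME-180 cervical carcinoma, SIE-beta-lactamase. Treatment: compound with 40 pM IL-6, 5 hrs, 37 C, in low-serum OPTI-MEM with 10 mM HEPES pH 7.3. Detection: 460/530 nm fluorescence.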

[5] = molecular target: Mitogen-activated protein kinase 10 (Mus musculus) (UniProt Q61831); assay: JNK3 AlphaScreen Assay (AID 530; active means well fitted curve in either direction with a large enough effect, not every such curve was filed as active;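 further: kinase came from lysate of stimulated human HepG2 cells; signal reports phosphorylation of biotinylated GST-cJun 1-79 at Ser73 with 10 µM ATP; on the % scale 0 is the no-effect control and ±100 the full control effect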)
Outline: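 JNK3 came from HepG2 lysates pre-activated with IL-1beta and TNF-alpha and phosphorylated biotinylated GST-cJun (1-79) at 10 uM ATP, pH 7.6, room temperature. Compounds were titrated. AlphaScreen signal used anti-phospho-cJun (Ser73) antibody.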

[6] = molecular target: 3',5'-cyclic-AMP phosphodiesterase 4B (Homo sapiens) (UniProt Q07343); assay: qHTS Assay for Inhibitors of PDE-IV (AID 607; active means well fitted activation curve with a large enough effect in the main read-out, with a control signal flat, not every such curve was filed as active; further: % of control where 0% means no effect)
3',5'-cyclic-AMP phosphodiesterase 4B (Homo sapiens), sequence (Q07343 whole entry, looked up): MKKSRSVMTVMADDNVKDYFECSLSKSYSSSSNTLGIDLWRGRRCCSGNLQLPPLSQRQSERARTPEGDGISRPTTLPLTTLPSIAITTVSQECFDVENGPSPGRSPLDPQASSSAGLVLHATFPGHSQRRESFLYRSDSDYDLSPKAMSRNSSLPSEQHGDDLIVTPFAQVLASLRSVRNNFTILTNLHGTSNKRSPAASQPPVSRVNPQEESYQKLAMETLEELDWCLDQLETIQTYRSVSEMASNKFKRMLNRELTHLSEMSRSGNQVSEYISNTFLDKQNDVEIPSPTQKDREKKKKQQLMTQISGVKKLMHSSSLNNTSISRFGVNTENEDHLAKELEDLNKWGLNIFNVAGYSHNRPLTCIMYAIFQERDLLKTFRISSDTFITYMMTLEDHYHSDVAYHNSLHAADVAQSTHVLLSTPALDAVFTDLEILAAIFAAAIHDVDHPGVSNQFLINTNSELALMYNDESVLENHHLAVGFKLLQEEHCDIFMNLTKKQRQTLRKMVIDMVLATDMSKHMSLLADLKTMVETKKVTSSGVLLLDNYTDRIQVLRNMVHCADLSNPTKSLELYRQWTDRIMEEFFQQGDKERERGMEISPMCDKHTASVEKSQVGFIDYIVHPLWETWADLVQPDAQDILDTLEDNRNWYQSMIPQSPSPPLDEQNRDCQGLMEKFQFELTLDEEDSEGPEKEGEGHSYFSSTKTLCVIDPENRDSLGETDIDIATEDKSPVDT
Outline: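 Cell-based read-out of cAMP via a modified cyclic nucleotide-gated channel and membrane potential dye (535/590 nm) in HEK293 cells expressing PDE4 endogenously. Compounds tested up to 22.9 uM final; 100 uM RO 20-1724 reference.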

[7] = molecular target: ATP-dependent 6-phosphofructokinase (Trypanosoma brucei brucei) (UniProt O15648); assay: qHTS Assay to Find Inhibitors of T. brucei phosphofructokinase: hit validation (AID 492961)
ATP-dependent 6-phosphofructokinase (Trypanosoma brucei brucei), sequence (O15648 whole entry, looked up): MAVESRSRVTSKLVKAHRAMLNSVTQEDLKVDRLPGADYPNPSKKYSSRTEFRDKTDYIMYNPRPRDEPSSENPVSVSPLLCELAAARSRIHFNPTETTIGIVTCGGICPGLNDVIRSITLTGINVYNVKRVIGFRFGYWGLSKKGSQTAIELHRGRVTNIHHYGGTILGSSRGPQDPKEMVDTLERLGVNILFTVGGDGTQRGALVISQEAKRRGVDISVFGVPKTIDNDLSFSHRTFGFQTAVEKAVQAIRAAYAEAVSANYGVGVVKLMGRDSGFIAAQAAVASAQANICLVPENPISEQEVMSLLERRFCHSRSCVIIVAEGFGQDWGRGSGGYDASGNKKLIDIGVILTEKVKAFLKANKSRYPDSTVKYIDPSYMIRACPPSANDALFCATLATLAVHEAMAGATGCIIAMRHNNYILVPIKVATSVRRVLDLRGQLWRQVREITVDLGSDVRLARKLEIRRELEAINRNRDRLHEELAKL
Outline: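 Reaction: 0.1 M triethanolamine pH 8.0, 5 mM MgCl2, F6P 0.5 mM, ATP 0.1 mM, PFK 1.25 nM, 45 min RT. Read-out: ADP-Glo luminescence. Analysis: concentration-response fits, classed by r2 and efficacy.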

[8] = molecular target: Ubiquitin carboxyl-terminal hydrolase 1 (Homo sapiens) (UniProt O94782); assay: Inhibitors of USP1/UAF1: Pilot qHTS (AID 504865);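 further: rhodamine fluorescence freed from ubiquitin-rhodamine substrate followed over time; top concentration of the series differs between compounds; on the % scale 0 is the no-effect control and ±100 the full control effect; nearly all actives have a fitted effect of over 35% in size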
Ubiquitin carboxyl-terminal hydrolase 1 (Homo sapiens), sequence (O94782 whole entry, looked up): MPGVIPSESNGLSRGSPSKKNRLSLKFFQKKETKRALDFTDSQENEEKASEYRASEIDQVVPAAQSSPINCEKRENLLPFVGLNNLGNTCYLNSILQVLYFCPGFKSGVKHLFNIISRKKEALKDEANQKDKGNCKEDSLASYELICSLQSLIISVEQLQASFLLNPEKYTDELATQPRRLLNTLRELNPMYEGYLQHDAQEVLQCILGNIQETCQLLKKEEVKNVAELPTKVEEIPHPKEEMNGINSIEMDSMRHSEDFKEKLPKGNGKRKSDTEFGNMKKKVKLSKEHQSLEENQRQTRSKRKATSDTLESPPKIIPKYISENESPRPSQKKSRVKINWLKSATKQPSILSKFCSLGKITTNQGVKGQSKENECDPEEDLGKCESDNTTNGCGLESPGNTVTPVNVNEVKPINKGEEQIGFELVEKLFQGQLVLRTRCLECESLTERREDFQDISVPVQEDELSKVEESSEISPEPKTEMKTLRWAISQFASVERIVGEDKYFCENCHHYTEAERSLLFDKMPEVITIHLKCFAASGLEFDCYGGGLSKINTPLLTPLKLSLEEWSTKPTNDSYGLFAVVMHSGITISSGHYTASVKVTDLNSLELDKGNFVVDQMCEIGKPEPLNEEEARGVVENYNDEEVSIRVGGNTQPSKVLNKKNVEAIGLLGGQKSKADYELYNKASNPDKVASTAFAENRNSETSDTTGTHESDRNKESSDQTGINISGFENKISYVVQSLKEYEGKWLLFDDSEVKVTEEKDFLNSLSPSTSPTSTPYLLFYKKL
Outline: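 Enzyme-free wells gave the negative control, while test wells held 1nM USP1/UAF1 preincubated with compound for 15 min at room temperature. Ub-Rho at 150nM final started the reaction, and fluorescence at 480/540 nm was recorded kinetically.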

[9] = molecular target: Luciferin 4-monooxygenase (Photinus pyralis) (UniProt P08659); assay: Biochemical firefly luciferase enzyme assay for NPC (AID 624030);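 further: purified P. pyralis luciferase at 10 nM with luciferin and ATP substrate; 0% = DMSO and -100% = full luciferase inhibition by PTC124 control; nearly all actives have a fitted effect of over 70% in size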
Luciferin 4-monooxygenase (Photinus pyralis), sequence (P08659 whole entry, looked up): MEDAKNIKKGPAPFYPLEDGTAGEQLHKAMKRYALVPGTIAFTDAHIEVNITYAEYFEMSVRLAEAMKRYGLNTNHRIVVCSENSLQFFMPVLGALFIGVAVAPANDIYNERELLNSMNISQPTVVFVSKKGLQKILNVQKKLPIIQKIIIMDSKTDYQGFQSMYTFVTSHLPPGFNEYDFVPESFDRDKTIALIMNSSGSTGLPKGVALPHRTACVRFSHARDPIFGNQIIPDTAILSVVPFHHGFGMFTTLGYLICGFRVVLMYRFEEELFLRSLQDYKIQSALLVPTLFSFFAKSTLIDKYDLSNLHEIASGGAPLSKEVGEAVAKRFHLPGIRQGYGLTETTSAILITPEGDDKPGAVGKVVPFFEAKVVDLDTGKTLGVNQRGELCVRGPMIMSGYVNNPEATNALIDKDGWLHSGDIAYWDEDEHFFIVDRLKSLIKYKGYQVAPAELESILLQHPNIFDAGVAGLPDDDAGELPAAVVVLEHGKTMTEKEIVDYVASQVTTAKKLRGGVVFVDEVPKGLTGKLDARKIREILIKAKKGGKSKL
Outline: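 Counter-screen for direct inhibition of the luciferase enzyme by approved-drug library compounds, run at 10 nM enzyme in 50 mM Tris acetate (final). Luminescence was read within 5 min of enzyme-buffer addition and normalized to PTC124 versus DMSO (0%).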

[10] = S16 Schwann cell PMP22 intronic element firefly luciferase assay (AID 624032);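 further: plate controls were DMSO for no effect and PTC124 positive control mean for full effect; nearly all actives have a fitted effect of over 30% in size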
Outline: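 Rat S16 Schwann cells stably carrying a PMP22 intronic element-driven Fluc reporter were seeded overnight, then exposed to compounds for 24 h at 37 °C. Luminescence was normalized to PTC124 (positive control) and DMSO (0% activity).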

[11] = S16 Schwann cell PMP22 intronic element beta-lactamase assay (AID 624044; calls by dose curve;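 further: 0% = DMSO and -100% = potassium clavulanate positive control; nearly all actives have a fitted effect of over 15% in size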)
Outline: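 Rat S16 Schwann cells with beta-Lac driven by a PMP22 intronic element, compound-treated 24 h at 37 °C. LiveBLAzer FRET B/G read: 460 nm normalized to potassium clavulanate vs DMSO; 535 nm FRET as viability; concentration-effect curves classified.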

[12] = qHTS profiling for inhibitors of Plasmodium falciparum proliferation (AID 504749); further: nearly all actives have a fitted effect of over 60% in size; further: potency means the concentration at half of the fitted maximal effect;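 on activity, negative = inhibition: 0% = DMSO vehicle and full inhibition = artemisinin control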; conditions: P. falciparum in erythrocytes, SYBR Green DNA, 72 h; parasite line B
Outline: (§1)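 P. falciparum-infected erythrocytes (0.3% parasitemia, 2.5% hematocrit final) were exposed to compounds for 72 h at 37 C in 5% CO2, then lysed with SYBR Green buffer overnight at room temperature; parasite DNA fluorescence was normalized to artemisinin and DMSO controls.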

3D7 = assay: as above; conditions: P. falciparum in erythrocytes, SYBR Green DNA, 72 h; series mostly up to 28.7 µM
Outline: as §1

7G8 = assay: as above; conditions: P. falciparum in erythrocytes, SYBR Green DNA, 72 h; series mostly up to 28.7 µM
Outline: as §1

AA1029 = assay: as above; conditions: P. falciparum in erythrocytes, SYBR Green DNA, 72 h; series mostly up to 28.7 µM
Outline: as §1

AS120 = assay: as above; conditions: P. falciparum in erythrocytes, SYBR Green DNA, 72 h; series mostly up to 28.7 µM
Outline: as §1

ATS95 = assay: as above; conditions: P. falciparum in erythrocytes, SYBR Green DNA, 72 h; series mostly up to 28.7 µM
Outline: as §1

CP203 = assay: as above; conditions: P. falciparum in erythrocytes, SYBR Green DNA, 72 h; series mostly up to 28.7 µM
Outline: as §1

CP215 = assay: as above; conditions: P. falciparum in erythrocytes, SYBR Green DNA, 72 h; series mostly up to 28.7 µM
Outline: as §1

CP217 = assay: as above; conditions: P. falciparum in erythrocytes, SYBR Green DNA, 72 h; series mostly up to 28.7 µM
Outline: as §1

CP238 = assay: as above; conditions: P. falciparum in erythrocytes, SYBR Green DNA, 72 h; series mostly up to 28.7 µM
Outline: as §1

CP252 = assay: as above; conditions: P. falciparum in erythrocytes, SYBR Green DNA, 72 h; series mostly up to 28.7 µM
Outline: as §1

CP260 = assay: as above; conditions: P. falciparum in erythrocytes, SYBR Green DNA, 72 h; series mostly up to 28.7 µM
Outline: as §1

CP265 = assay: as above; conditions: P. falciparum in erythrocytes, SYBR Green DNA, 72 h; series mostly up to 28.7 µM
Outline: as §1

CP335 = assay: as above; conditions: P. falciparum in erythrocytes, SYBR Green DNA, 72 h; series mostly up to 28.7 µM
Outline: as §1

DFO2036 = assay: as above; conditions: P. falciparum in erythrocytes, SYBR Green DNA, 72 h; series mostly up to 28.7 µM
Outline: as §1

DIV14 = assay: as above; conditions: P. falciparum in erythrocytes, SYBR Green DNA, 72 h; series mostly up to 28.7 µM
Outline: as §1

DIV17 = assay: as above; conditions: P. falciparum in erythrocytes, SYBR Green DNA, 72 h; series mostly up to 28.7 µM
Outline: as §1

DIV30 = assay: as above; conditions: P. falciparum in erythrocytes, SYBR Green DNA, 72 h; series mostly up to 28.7 µM
Outline: as §1

Dd2 = assay: as above; conditions: P. falciparum in erythrocytes, SYBR Green DNA, 72 h; series mostly up to 28.7 µM
Outline: as §1

GB4 = assay: as above; conditions: P. falciparum in erythrocytes, SYBR Green DNA, 72 h; series mostly up to 28.7 µM
Outline: as §1

ICS = assay: as above; conditions: P. falciparum in erythrocytes, SYBR Green DNA, 72 h; series mostly up to 28.7 µM
Outline: as §1

N140 = assay: as above; conditions: P. falciparum in erythrocytes, SYBR Green DNA, 72 h; series mostly up to 28.7 µM
Outline: as §1

P94_40 = assay: as above; conditions: P. falciparum in erythrocytes, SYBR Green DNA, 72 h; series mostly up to 28.7 µM
Outline: as §1

PAD = assay: as above; conditions: P. falciparum in erythrocytes, SYBR Green DNA, 72 h; series mostly up to 28.7 µM
Outline: as §1

PC26 = assay: as above; conditions: P. falciparum in erythrocytes, SYBR Green DNA, 72 h; series mostly up to 28.7 µM
Outline: as §1

TAB109 = assay: as above; conditions: P. falciparum in erythrocytes, SYBR Green DNA, 72 h; series mostly up to 28.7 µM
Outline: as §1

TAB165 = assay: as above; conditions: P. falciparum in erythrocytes, SYBR Green DNA, 72 h; series mostly up to 28.7 µM
Outline: as §1

W2 = assay: as above; conditions: P. falciparum in erythrocytes, SYBR Green DNA, 72 h; series mostly up to 28.7 µM
Outline: as §1

C[C@H]1C[C@@H]2[C@H]3CCC4=CC(=O)C=C[C@@]4(C)[C@@]3(Cl)[C@@H](O)C[C@]2(C)[C@]1(OC(=O)c1ccco1)C(=O)CCl
inactive: activity change, negative = inhibition [1] -22% [at 17.2 µM] | activity change, negative = inhibition [3] -27.1% [at 17.2 µM] | activity, negative = inhibition [4] -1.49% [at 17.2 µM] | Potency [5] | Potency [6] | outcome [7] | Potency [8] | outcome [9] | Potency [10] | outcome [11] | Potency (CP252)
active: Potency [2] 5.01 µM | Potency [12] 3.16 µM | Potency (3D7) 3.98 µM | Potency (7G8) 1.78 µM | Potency (AA1029) 3.16 µM | Potency (AS120) 3.55 µM | Potency (ATS95) 3.16 µM | Potency (CP203) 5.73 µM | Potency (CP215) 5.1 µM | Potency (CP217) 3.98 µM | Potency (CP238) 3.55 µM | Potency (CP260) 3.98 µM | Potency (CP265) 3.55 µM | Potency (CP335) 5.73 µM | Potency (DFO2036) 4.47 µM | Potency (DIV14) 5.1 µM | Potency (DIV17) 7.21 µM | Potency (DIV30) 6.42 µM | Potency (Dd2) 3.55 µM | Potency (GB4) 6.42 µM | Potency (ICS) 3.55 µM | Potency (N140) 3.55 µM | Potency (P94_40) 3.55 µM | Potency (PAD) 3.98 µM | Potency (PC26) 6.42 µM | Potency (TAB109) 3.55 µM | Potency (TAB165) 3.55 µM | Potency (W2) 3.61 µM
